# Screening results (PubChem)
# Sfp PPTase inh = inhibitors of Bacillus subtilis Sfp phosphopantetheinyl transferase | Q9F4F7 | Biochemical Sfp PPTase activity, qHTS | Potency, µM, hits mostly inhibitors | 3.5% of 310,000 active;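 further: the enzyme is Sfp with the accession as filed and its product quenches rhodamine fluorescence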
#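 After 15 min at room temperature with compound, 15 nM Sfp received 5 uM rhodamine-CoA plus 12.5 uM BHQ-2-ybbR (50 mM Hepes pH 7.6, 10 mM MgCl2). Rate came from the fluorescence difference over 30 min, ex 525/em 598 nm.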
# Tau fluor counter = counter-screen for tau fibril formation inhibitors | 0.93% of 280,000 active | Potency, µM (series often up to 57.7 µM) | tau K18 P301L Alexa594 fluorescence, heparin fibrillization; further: nearly all actives have a fitted effect of over 55% in size
#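 Human K18 P301L tau (15 uM unlabeled plus 0.24 uM Alexa 594-labeled, final) in 100 mM sodium acetate pH 7 was mixed with compound and 20 uM heparin and incubated 6 hr at 37 C.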
# G9a block = blocks human histone lysine methyltransferase G9a; AID 504332; G9a H3K9 monomethylation, AlphaScreen, 2 h; Q96KQ7; Potency, µM (top dose mostly 102 µM), usual class: inhibitors; 8.8% of 350,000 active; further: nearly all actives have a fitted effect of over 75% in size
# Target sequence (Q96KQ7 913-1193 limits assumed): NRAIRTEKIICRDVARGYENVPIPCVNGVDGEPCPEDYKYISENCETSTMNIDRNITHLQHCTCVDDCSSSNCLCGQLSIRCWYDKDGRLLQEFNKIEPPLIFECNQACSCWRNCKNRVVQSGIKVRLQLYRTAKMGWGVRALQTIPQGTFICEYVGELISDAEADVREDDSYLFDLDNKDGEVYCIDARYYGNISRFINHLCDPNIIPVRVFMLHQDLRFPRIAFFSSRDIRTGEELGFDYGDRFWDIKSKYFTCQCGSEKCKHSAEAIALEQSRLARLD
#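 Step 1: enzyme (final 20 nM) with compound, 15 min RT. Step 2: substrate peptide 500 nM and SAM 20 uM, 2 h RT. Step 3: anti-H3K9me1 antibody and AlphaScreen beads, 10 min, then plate read.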
# FBPA coupling cs = inhibits coupling enzyme system, counter-screen for aldolase hits; coupling enzyme system counterscreen, AmpLite Red fluorescence; 0.67% of 290,000 active; activity change, negative = inhibition, % at 58.2 µM, hits read low; AID 2472; in the data active means activity change below about -30%
#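 Counterscreen lacking aldolase: glyceraldehyde-3-phosphate coupling-enzyme reagent preincubated 10 min at RT with compound (at 57.5 uM final), then substrate/coupling system with AmpLite Red added; fluorescence read at 525/598 nm after 20 min RT.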
# Tau FP inhib = blocks human tau fibril formation measured by polarization; 0.39% of 280,000 active; P10636; AID 1468; K18 P301L tau heparin fibrillization, Alexa594 FP, 6 h; Potency, µM (doses to about 57.7 µM), most hits filed as inhibitors; further: nearly all actives have a fitted effect of over 55% in size
# Target sequence (P10636 561-689 P618L limits assumed): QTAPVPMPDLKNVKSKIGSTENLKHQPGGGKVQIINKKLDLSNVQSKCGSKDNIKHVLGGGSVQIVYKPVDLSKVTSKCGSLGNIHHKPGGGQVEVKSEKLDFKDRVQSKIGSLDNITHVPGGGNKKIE
#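 Read-out: fluorescence polarization of Alexa 594-labeled tau (0.24 uM), 555 nm excitation, 632 nm emission. Mixtures held 15 uM unlabeled K18 P301L, compound and 20 uM heparin, pH 7 acetate buffer, incubated 6 hr at 37 C.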
# Tau fibril ThT = inhibitors of human tau fibril formation, thioflavin T binding; 2.1% of 270,000 active; Potency, µM (highest dose often 57.4 µM), most hits filed as inhibitors; recombinant tau K18 P301L (four-repeat tau fragment), heparin-induced fibrillization, ThT fluorescence; further: nearly all actives have a fitted effect of over 55% in size
#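 In this qHTS, human K18 P301L tau is incubated with compound and heparin for 6 hr at 37 C, and Thioflavin T fluorescence then reports fibril load.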
# Numbers stand for hits; - = inactive; ? = inconclusive; . = no result given; ! = a repeat was not active; [ ] = dose if it differs, or a comment. Most compounds without a hit are left out; they make up all but 11% or so of the library. Unless noted, the call rests on the fitted dose curve; in most records, active means well fitted curve in the direction sought with a large enough effect; inconclusive means small, poorly fitted or top-dose-only effect, or another doubt; inactive means no such curve, though single readings can be large; an effect the other way counts as inactive or inconclusive.
SMILES,Sfp PPTase inh,Tau fluor counter,G9a block,FBPA coupling cs,Tau FP inhib,Tau fibril ThT
O=C(O)c1cc(O)c2c(c1)[C@H]([C@H]1c3cc(C(=O)O)cc(O)c3C(=O)c3c(O[C@@H]4O[C@H](CO)[C@@H](O)[C@H](O)[C@H]4O)cccc31)c1cccc(OC3O[C@H](CO)[C@@H](O)[C@H](O)[C@H]3O)c1C2=O (some centres undefined),.,.,1.3µM,.,.,.
O=c1[nH]c2c(s1)C(c1ccc(O)cc1)C1C3CCC(C3)C1S2 (centres undefined),50.1µM,-,?,-,-,?
CC(=O)NN1C(=O)/C(=C\c2ccc(Br)o2)SC1=S,56µM,-,40µM,-,-,25µM
COc1cccc(C2C(C(=O)c3ccco3)=C(O)C(=O)N2CCN(C)C)c1OC (centres undefined),-,-,?,-,-,-
CCOC(=O)c1c(-c2ccccc2)csc1NC(=O)/C(C#N)=C/c1ccc(O)c(OC)c1,?,13µM[quencher],40µM,-,-,?
COc1ccc(C(CC(=O)O)N2C(=O)CCC2=O)cc1 (centres undefined),-,.,-,-,.,.
Cc1noc(NS(=O)(=O)c2ccc(NC(=O)/C=C/c3ccc(C(C)C)cc3)cc2)c1C,-,.,44.7µM,-,.,.
COc1ccccc1NC(=O)/C=C\C(=O)O,-,-,?,-,-,-
Cc1nc(NCCc2ccccc2)sc1C(=O)N(C)C,?,.,25µM,-,.,.
CCN(c1ccccc1)S(=O)(=O)c1ccc(C(=O)Nc2nnc(-c3ccco3)o2)cc1,-,-,50.1µM,-,-,-
O=C(CCN1CCCCCC1)Nc1ccc2c(c1)OCCO2,-,-,?,-,-,-
CC(=O)c1ccccc1C(=O)N1CCCC(N2CCN(Cc3ccc4c(c3)OCO4)CC2)C1 (centres undefined),-,.,-[12.7 µM],.,.,.
CN(C)CCCCOc1ccccc1-c1ccccc1,-,-,3.55µM,-,-,-
NC(=S)NNc1cccc(Cl)c1,39.8µM,-,8.91µM,-,?,?
Oc1ccc2ccccc2c1C=NC12CN3CCN(CN(C3)C1)C2,?,?,?,-48,?,20µM
Cc1nc2ncccn2c1-c1csc(Nc2ccccc2)n1,56.2µM,?,25.1µM,-,-,?
O=C(Cc1ccc(F)cc1)N/N=C/c1ccc(-c2ccc(Cl)c(C(=O)O)c2)o1,28.2µM,-,?,-,-,-
Cc1ccc(-n2c(-c3cc(-c4ccco4)[nH]n3)n[nH]c2=S)c(Br)c1,50µM,-,5.6µM,-,-,.
Cc1sc2nc(CSC(C)C(=O)NC3(C#N)CCCCC3)[nH]c(=O)c2c1C (centres undefined),.,.,44.7µM,.,.,.
O=C(C[N+]12CC[N+](CC(=O)c3ccc(F)cc3)(CC1)CC2)c1ccc(F)cc1,-,.,-,-,.,.
COc1cc(SC)ccc1C(=O)N(CC(=O)Nc1ccccc1Br)Cc1ccco1,.,.,40µM,.,.,.
O=C(C1=C(O)C(=O)N(CCN2CCOCC2)C1c1ccc([N+](=O)[O-])cc1)c1cccs1 (centres undefined),-,.,?,-,.,.
CC(=O)OC1C[C@]2(C)C(C(C)=O)CCC2C2CCC3=CC(=O)CC[C@@]3(C)C12 (some centres undefined),-,-,-[2.33 µM],-,-,-
Cc1sc2nc(CN3CCCC3)nc(Cl)c2c1C,-,-,?,-,-,-
c1cnc(N2CCN(Cc3c[nH]c4ccccc34)CC2)nc1,-,-,?,-,-,-
SMILES,Sfp PPTase inh,Tau fluor counter,G9a block,FBPA coupling cs,Tau FP inhib,Tau fibril ThT
Cc1ccccc1N=Nc1ccc(N=Nc2c(O)ccc3ccccc23)c(C)c1,-,.,1.3µM,.,.,.
COc1ccc(C2C=C(c3ccc(C)c(C)c3)Nc3ncnn32)c(OC)c1OC (centres undefined),-,-,50µM,-,-,-
CCOc1ccccc1NC(=O)Cc1ccccc1OC,-,-,-,-,-,-
CC1CCCCN1CCCNC(=O)Cn1ncc2c3ccccc3n(Cc3ccccc3)c2c1=O (centres undefined),.,-,-,.,-,-
COc1ccc(-c2cc(C(F)(F)F)c3c(n2)sc2c(O)cc(=O)[nH]c23)c(OC)c1,-,-,-,-,-,14µM
CCOC(=O)c1cc2c(=O)n3ccccc3nc2n(CC2CCCO2)c1=NC(=O)c1ccc(F)cc1 (centres undefined),.,-,-,.,-,-
CCOC(=O)c1c(-c2ccccc2)csc1NC(=O)C1CCCO1 (centres undefined),32µM,-,?,-,-,?
CCCCN1C(=O)C(NC(C)=O)c2ccccc21 (centres undefined),?,-,22µM,-,-,-
CCN1C/C(=C\c2cccc(C)c2)c2nc3ccccc3c(C(=O)O)c2C1,79µM,-,-[0.501 µM],-,-,-
N#CC1(C#N)CC(C=O)=C(N)C1(C#N)CC(=O)c1ccc(F)cc1 (centres undefined),-,?,32µM,-,?,14µM
COc1ccc(/C=C/C(=O)N2CCN(c3ccccn3)CC2)cc1OC,-,.,-,-,.,.
CCOC(=O)C1CC(C)=C(C)CC1C(=O)O (centres undefined),-,-,-,-,-,-
CC(=O)c1ccccc1NC(=O)CSCc1nc2sc(C)c(C)c2c(=O)[nH]1,.,.,-,.,.,.
CC1(C)CC(=O)C2=C(C1)Nc1ccccc1N(C(=O)C1CC1)C2c1ccco1 (centres undefined),-,-,-[12.7 µM],-,-,?
CC(=O)NC(CC(=O)Oc1ccc(C)cc1Br)c1ccccc1 (centres undefined),-,.,.,.,.,.
CCCn1c(=N)n(CC(=O)OCC)c2ccccc21,-,-,-,-,-,-
COc1ccc(NS(=O)(=O)c2ccc3[nH]c4c(c3c2)CCCCCC4)cc1,.,5µM[quencher],-,.,-,-
CN1CCN(c2ccc(NC(=O)COc3ccc4ccccc4c3)cc2)CC1,-,.,35µM,-,.,.
O=C(O)c1cc(N/N=C/c2ccc(-c3ccc(F)cc3)o2)ccc1Cl,-,.,50.1µM,-,.,.
COc1cccc(C2CC(=O)N3CN(C4CCCCC4)CSC3=C2C#N)c1 (centres undefined),.,-,1.3µM,.,?,35µM
O=C(NC1CCCCC1)c1cnn2c(C(F)(F)F)cc(-c3ccco3)nc12,-,-,-,-,-,?
Cc1c(CCC(=O)NCCc2ccccc2)c(=O)oc2cc(O)ccc12,.,-,-,.,-,?
Nc1ccc(-n2cc(-c3ccccc3)[nH]c2=S)cc1,35µM,.,7.9µM,-,.,.
O=C(c1ccccc1)c1cc(F)c(N2CCOCC2)cc1Cl,-,-,-,-,-,-
O=C(CNC(=O)c1ccco1)OCc1cccc(Cl)c1,-,-,50µM,-,-,-
SMILES,Sfp PPTase inh,Tau fluor counter,G9a block,FBPA coupling cs,Tau FP inhib,Tau fibril ThT
Cc1ccc(NC(=O)Nc2cccs2)c(C)c1,.,-,?,.,-,-
Cc1cccc(N2C(=O)CS(=O)(=O)C23C(=O)N(Cc2c(F)cccc2Cl)c2ccccc23)c1 (centres undefined),.,-,-,.,-,-
Oc1c(C(c2ccc(F)cc2)N2CCCC2)sc2nc(-c3ccco3)nn12 (centres undefined),.,-,13µM,.,-,-
O=C(C[n+]1ccc(Cc2ccccc2)cc1)Nc1ccc([N+](=O)[O-])cc1Cl,-,-,-,-,-,-
CC(=O)NCCOc1cccc(OCCNC(C)=O)c1,-,-,-,-,-,-
CN1CCN(C2=C(NS(=O)(=O)c3cccs3)C(=O)c3ccccc3C2=O)CC1,-,-,?,-31,-,?
COc1ccc(C(=O)Nc2ccc(N3CCN(C)CC3)cc2)cc1OC,-,.,.,-,.,.
